Results reported in PubChem BioAssay AID1159580 (chemical genetic matrix, 2015).
In all, about 5,500 compounds went through this assay and about 2,000 (36%) were called active. Another 18% or so got no clear call; they are omitted. Rule as the data show it: active = normalized growth mostly below about 0.91 (no sharp cut-off); inconclusive = no clear call, values can overlap the other calls; inactive = mostly above about 0.92. The list shows a part of the results.

Assay: chemical genetic growth profiling, strain panel (AID 1159580);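 also: tested at 20 µM; growth read once vehicle control cultures reached saturation at 30 °C; 1 = growth at the plate median or of vehicle wells; lower values mean less growth of the strain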
Details: growth OD

Measured: normalized growth

CC(=O)O[C@@H]1CC2C(C)(C)[C@H](O)C[C@H](O)[C@]2(C)C2CC[C@@]3(C)[C@H](c4ccoc4)OC(=O)[C@H]4O[C@]43[C@@]21C (stereo not given in full)
inactive: S. cerevisiae deletion strains, locus YAL021C, strain ccr4, hits give low values 1.01 | S. cerevisiae deletion strains, locus YAL026C, strain drs2, hits give low values 0.993 | S. cerevisiae deletion strains, locus YAL030W, strain snc1, hits give low values 0.995 | S. cerevisiae deletion strains, locus YBL061C, strain skt5, hits give low values 0.988 | S. cerevisiae deletion strains, locus YBR009C, strain hhf1, hits give low values 0.974 | S. cerevisiae deletion strains, locus YBR021W, strain FUR4, hits give low values 0.959 | S. cerevisiae deletion strains, locus YBR023C, strain chs3, hits give low values 0.985 | S. cerevisiae deletion strains, locus YBR171W, strain sec66, hits give low values 0.986 | S. cerevisiae deletion strains, locus YBR229C, strain ROT2, hits give low values 0.952 | S. cerevisiae deletion strains, locus YBR231C, strain swc5, hits give low values 0.983 | S. cerevisiae deletion strains, locus YBR279W, strain paf1, hits give low values 0.988 | S. cerevisiae deletion strains, locus YCL011C, strain gbp2, hits give low values 0.984 | S. cerevisiae deletion strains, locus YCL016C, strain dcc1, hits give low values 0.996 | S. cerevisiae deletion strains, locus YCL029C, strain bik1, hits give low values 0.987 | S. cerevisiae deletion strains, locus YCL061C, strain MRC1, hits give low values 0.99 | S. cerevisiae deletion strains, locus YCL069W, strain vba3, hits give low values 0.989 | S. cerevisiae deletion strains, locus YCR088W, strain abp1, hits give low values 0.995 | S. cerevisiae deletion strains, locus YDL005C, strain med2, hits give low values 0.985 | S. cerevisiae deletion strains, locus YDL035C, strain GPR1, hits give low values 0.982 | S. cerevisiae deletion strains, locus YDL040C, strain nat1, hits give low values 0.984 | S. cerevisiae deletion strains, locus YDL074C, strain BRE1, hits give low values 0.987 | S. cerevisiae deletion strains, locus YDL101C, strain DUN1, hits give low values 1 | S. cerevisiae deletion strains, locus YDL185W, strain tfp1, hits give low values 0.981 | S. cerevisiae deletion strains, locus YDL192W, strain arf1, hits give low values 0.988 | S. cerevisiae deletion strains, locus YDR001C, strain nth1, hits give low values 0.979 | S. cerevisiae deletion strains, locus YDR069C, strain doa4, hits give low values 0.983 | S. cerevisiae deletion strains, locus YDR101C, strain arx1, hits give low values 0.957 | S. cerevisiae deletion strains, locus YDR137W, strain rgp1, hits give low values 1.03 | S. cerevisiae deletion strains, locus YDR159W, strain sac3, hits give low values 0.968 | S. cerevisiae deletion strains, locus YDR162C, strain NBP2, hits give low values 0.993 | S. cerevisiae deletion strains, locus YDR195W, strain ref2 0.935 | S. cerevisiae deletion strains, locus YDR297W, strain sur2, hits give low values 0.996 | S. cerevisiae deletion strains, locus YDR318W, strain mcm21, hits give low values 0.995 | S. cerevisiae deletion strains, locus YDR334W, strain swr1, hits give low values 0.99 | S. cerevisiae deletion strains, locus YDR335W, strain msn5, hits give low values 0.989 | S. cerevisiae deletion strains, locus YDR388W, hits give low values 0.994 | S. cerevisiae deletion strains, locus YDR392W, strain spt3, hits give low values 0.913 | S. cerevisiae deletion strains, locus YDR502C, strain sam2, hits give low values 1 | S. cerevisiae deletion strains, locus YEL003W, strain gim4, hits give low values 0.987 | S. cerevisiae deletion strains, locus YEL037C, strain rad23, hits give low values 0.987 | S. cerevisiae deletion strains, locus YEL061C, strain CIN8 (second series), hits give low values 0.977 | S. cerevisiae deletion strains, locus YER015W, strain faa2, hits give low values 0.981 | S. cerevisiae deletion strains, locus YER016W, strain bim1, hits give low values 0.99 | S. cerevisiae deletion strains, locus YER110C, hits give low values 0.978 | S. cerevisiae deletion strains, locus YER111C, strain swi4, hits give low values 0.976 | S. cerevisiae deletion strains, locus YER155C, strain BEM2 (second series), hits give low values 0.997 | S. cerevisiae deletion strains, locus YER155C, strain BEM2, hits give low values 1 | S. cerevisiae deletion strains, locus YER167W, strain BCK2, hits give low values 0.98 | S. cerevisiae deletion strains, locus YFR010W, strain ubp6, hits give low values 0.983 | S. cerevisiae deletion strains, locus YGL078C, strain dbp3, hits give low values 1 | S. cerevisiae deletion strains, locus YGL086W, strain mad1, hits give low values 0.996 | S. cerevisiae deletion strains, locus YGL167C, strain pmr1, hits give low values 0.995 | S. cerevisiae deletion strains, locus YGL173C, strain kem1, hits give low values 0.962 | S. cerevisiae deletion strains, locus YGL227W, strain vid30, hits give low values 0.986 | S. cerevisiae deletion strains, locus YGL240W, strain doc1, hits give low values 0.971 | S. cerevisiae deletion strains, locus YGL248W, strain PDE1, hits give low values 1.01 | S. cerevisiae deletion strains, locus YGL253W, strain hxk2, hits give low values 0.955 | S. cerevisiae deletion strains, locus YGR078C, strain PAC10, hits give low values 1.02 | S. cerevisiae deletion strains, locus YGR135W, strain pre9, hits give low values 1.06 | S. cerevisiae deletion strains, locus YGR252W, strain gcn5, hits give low values 1.07 | S. cerevisiae deletion strains, locus YHR013C, strain ard1, hits give low values 0.963 | S. cerevisiae deletion strains, locus YHR027C, strain rpn1, hits give low values 1 | S. cerevisiae deletion strains, locus YHR079C, strain IRE1 (second series), hits give low values 0.987 | S. cerevisiae deletion strains, locus YHR094C, strain hxt1, hits give low values 0.978 | S. cerevisiae deletion strains, locus YHR129C, strain ARP1, hits give low values 0.993 | S. cerevisiae deletion strains, locus YHR142W, strain chs7, hits give low values 0.98 | S. cerevisiae deletion strains, locus YHR200W, strain rpn10, hits give low values 0.983 | S. cerevisiae deletion strains, locus YIL066C, strain RNR3, hits give low values 0.965 | S. cerevisiae deletion strains, locus YIL073C, strain SPO22, hits give low values 0.997 | S. cerevisiae deletion strains, locus YIL125W, strain kgd1, hits give low values 0.946 | S. cerevisiae deletion strains, locus YIR030C, strain dcg1, hits give low values 0.985 | S. cerevisiae deletion strains, locus YJL092W, strain hpr5, hits give low values 0.984 | S. cerevisiae deletion strains, locus YJL095W, strain BCK1 (second series), hits give low values 1 | S. cerevisiae deletion strains, locus YJL095W, strain BCK1, hits give low values 1.05 | S. cerevisiae deletion strains, locus YJL115W, strain asf1, hits give low values 0.984 | S. cerevisiae deletion strains, locus YJL129C, strain trk1, hits give low values 0.979 | S. cerevisiae deletion strains, locus YJL134W, strain LCB3, hits give low values 0.987 | S. cerevisiae deletion strains, locus YJL154C, strain vps35, hits give low values 0.996 | S. cerevisiae deletion strains, locus YJL164C, strain tpk1, hits give low values 0.979 | S. cerevisiae deletion strains, locus YJL166W, strain qcr8, hits give low values 0.99 | S. cerevisiae deletion strains, locus YJL168C, strain set2, hits give low values 0.984 | S. cerevisiae deletion strains, locus YJL187C, strain SWE1 (second series), hits give low values 1.02 | S. cerevisiae deletion strains, locus YJL187C, strain SWE1, hits give low values 1 | S. cerevisiae deletion strains, locus YJR043C, strain POL32, hits give low values 0.963 | S. cerevisiae deletion strains, locus YKL009W, strain mrt4, hits give low values 0.988 | S. cerevisiae deletion strains, locus YKL068W, hits give low values 0.997 | S. cerevisiae deletion strains, locus YKL085W, strain MDH1 (second series), hits give low values 0.994 | S. cerevisiae deletion strains, locus YKL085W, strain MDH1, hits give low values 0.994 | S. cerevisiae deletion strains, locus YKL160W, strain elf1, hits give low values 1.02 | S. cerevisiae deletion strains, locus YKR001C, strain vps1, hits give low values 0.975 | S. cerevisiae deletion strains, locus YKR026C, strain gcn3, hits give low values 0.968 | S. cerevisiae deletion strains, locus YKR091W, strain srl3, hits give low values 0.983 | S. cerevisiae deletion strains, locus YLL001W, strain dnm1, hits give low values 0.984 | S. cerevisiae deletion strains, locus YLL026W, hits give low values 0.986 | S. cerevisiae deletion strains, locus YLL041C, strain sdh2, hits give low values 0.994 | S. cerevisiae deletion strains, locus YLR027C, strain aat2, hits give low values 0.993 | S. cerevisiae deletion strains, locus YLR039C, strain RIC1, hits give low values 1 | S. cerevisiae deletion strains, locus YLR058C, strain SHM2, hits give low values 0.982 | S. cerevisiae deletion strains, locus YLR102C, strain apc9, hits give low values 0.982 | S. cerevisiae deletion strains, locus YLR221C, strain rsa3, hits give low values 0.972 | S. cerevisiae deletion strains, locus YLR258W, strain gsy2, hits give low values 0.995 | S. cerevisiae deletion strains, locus YLR262C, strain YPT6 (second series), hits give low values 1 | S. cerevisiae deletion strains, locus YLR268W, strain sec22, hits give low values 0.976 | S. cerevisiae deletion strains, locus YLR320W, strain mms22, hits give low values 0.986 | S. cerevisiae deletion strains, locus YLR330W, strain CHS5, hits give low values 0.994 | S. cerevisiae deletion strains, locus YLR342W, strain FKS1, hits give low values 0.984 | S. cerevisiae deletion strains, locus YLR357W, strain rsc2, hits give low values 0.987 | S. cerevisiae deletion strains, locus YLR370C, strain arc18, hits give low values 0.994 | S. cerevisiae deletion strains, locus YLR371W, strain rom2, hits give low values 0.959 | S. cerevisiae deletion strains, locus YLR384C, strain iki3, hits give low values 0.994 | S. cerevisiae deletion strains, locus YLR418C, strain cdc73, hits give low values 1.03 | S. cerevisiae deletion strains, locus YML016C, strain PPZ1, hits give low values 0.968 | S. cerevisiae deletion strains, locus YML032C, strain rad52, hits give low values 0.963 | S. cerevisiae deletion strains, locus YML120C, strain ndi1, hits give low values 0.996 | S. cerevisiae deletion strains, locus YML124C, strain tub3, hits give low values 0.975 | S. cerevisiae deletion strains, locus YMR058W, strain fet3, hits give low values 0.989 | S. cerevisiae deletion strains, locus YMR078C, strain ctf18, hits give low values 0.988 | S. cerevisiae deletion strains, locus YMR125W, strain sto1, hits give low values 0.993 | S. cerevisiae deletion strains, locus YMR129W, hits give low values 1.01 | S. cerevisiae deletion strains, locus YMR205C, strain PFK2, hits give low values 0.967 | S. cerevisiae deletion strains, locus YMR223W, strain ubp8, hits give low values 1 | S. cerevisiae deletion strains, locus YMR231W, strain pep5, hits give low values 0.988 | S. cerevisiae deletion strains, locus YMR307W, strain GAS1, hits give low values 0.972 | S. cerevisiae deletion strains, locus YNL067W, strain RPL9B, hits give low values 1.02 | S. cerevisiae deletion strains, locus YNL071W, strain lat1, hits give low values 0.987 | S. cerevisiae deletion strains, locus YNL153C, strain GIM3, hits give low values 1.01 | S. cerevisiae deletion strains, locus YNL209W, strain ssb2, hits give low values 1 | S. cerevisiae deletion strains, locus YNL233W, strain BNI4, hits give low values 1.02 | S. cerevisiae deletion strains, locus YNL248C, strain rpa49, hits give low values 1.01 | S. cerevisiae deletion strains, locus YNL250W, strain rad50, hits give low values 1.02 | S. cerevisiae deletion strains, locus YNL271C, strain bni1, hits give low values 0.988 | S. cerevisiae deletion strains, locus YNL298W, strain CLA4, hits give low values 0.982 | S. cerevisiae deletion strains, locus YNL307C, strain MCK1, hits give low values 0.992 | S. cerevisiae deletion strains, locus YNL322C, strain KRE1 (second series), hits give low values 0.979 | S. cerevisiae deletion strains, locus YNL322C, strain KRE1, hits give low values 0.999 | S. cerevisiae deletion strains, locus YNR049C, strain mso1, hits give low values 0.994 | S. cerevisiae deletion strains, locus YNR052C, strain pop2, hits give low values 1.01 | S. cerevisiae deletion strains, locus YOL006C, strain TOP1, hits give low values 1.05 | S. cerevisiae deletion strains, locus YOL012C, strain htz1 0.767 | S. cerevisiae deletion strains, locus YOL147C, strain pex11, hits give low values 0.991 | S. cerevisiae deletion strains, locus YOR001W, strain rrp6, hits give low values 1.01 | S. cerevisiae deletion strains, locus YOR061W, strain CKA2, hits give low values 0.939 | S. cerevisiae deletion strains, locus YOR069W, strain VPS5, hits give low values 1 | S. cerevisiae deletion strains, locus YOR070C, strain gyp1, hits give low values 0.999 | S. cerevisiae deletion strains, locus YOR080W, strain dia2, hits give low values 0.989 | S. cerevisiae deletion strains, locus YOR083W, strain WHI5, hits give low values 1.02 | S. cerevisiae deletion strains, locus YOR106W, strain vam3, hits give low values 1 | S. cerevisiae deletion strains, locus YOR136W, strain idh2, hits give low values 0.993 | S. cerevisiae deletion strains, locus YOR144C, strain elg1, hits give low values 0.98 | S. cerevisiae deletion strains, locus YOR184W, strain ser1, hits give low values 0.967 | S. cerevisiae deletion strains, locus YOR265W, strain rbl2, hits give low values 0.999 | S. cerevisiae deletion strains, locus YOR270C, strain vph1, hits give low values 0.828 | S. cerevisiae deletion strains, locus YOR290C, strain snf2, hits give low values 0.923 | S. cerevisiae deletion strains, locus YOR316C, strain cot1, hits give low values 0.981 | S. cerevisiae deletion strains, locus YPL051W, strain arl3, hits give low values 1.03 | S. cerevisiae deletion strains, locus YPL055C, strain LGE1, hits give low values 0.957 | S. cerevisiae deletion strains, locus YPL078C, strain atp4, hits give low values 0.999 | S. cerevisiae deletion strains, locus YPL106C, strain sse1, hits give low values 1 | S. cerevisiae deletion strains, locus YPL240C, strain hsp82, hits give low values 1 | S. cerevisiae deletion strains, locus YPR119W, strain clb2, hits give low values 0.994 | S. cerevisiae deletion strains, locus YPR141C, strain kar3, hits give low values 0.982 | S. cerevisiae deletion strains, locus YPR163C, strain tif3, hits give low values 0.975 | S. cerevisiae deletion strains, locus YPR167C, strain met16, hits give low values 0.99 | S. cerevisiae deletion strains, strain wtn01, hits give low values 0.949 | S. cerevisiae strains, strain wild type, hits give low values 0.976
